Records with an inconclusive call do not appear. Calls of active or inactive are those of the source. Unless noted, the call rests on the fitted dose curve; in most records, active means well fitted curve in the direction sought with a large enough effect in the repeat runs; inconclusive means weak or mixed curves; inactive means no such curve, though single readings can be large; an effect the other way counts as inactive or inconclusive.
Experiments:
[1] = qHTS assay to identify small molecule agonists of the peroxisome proliferator-activated receptor delta (PPARd) signaling pathway - cell viability counter screen (AID 743211); further: nearly all actives have a fitted effect of over 55% in size
Summary of the method: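 Viability of GeneBLAzer PPARd UAS-bla HEK293H cells was assessed after 17 h compound incubation at 37C, using CellTiter-Glo reagent added after the reporter read and luminescence recorded 30 min later.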

[2] = molecular target: Peroxisome proliferator-activated receptor delta (Homo sapiens) (UniProt Q03181); assay: qHTS assay to identify small molecule agonists of the peroxisome proliferator-activated receptor delta (PPARd) signaling pathway (AID 743212; calls by dose curve)
Sequence of Peroxisome proliferator-activated receptor delta (Homo sapiens) (Q03181 whole entry, looked up): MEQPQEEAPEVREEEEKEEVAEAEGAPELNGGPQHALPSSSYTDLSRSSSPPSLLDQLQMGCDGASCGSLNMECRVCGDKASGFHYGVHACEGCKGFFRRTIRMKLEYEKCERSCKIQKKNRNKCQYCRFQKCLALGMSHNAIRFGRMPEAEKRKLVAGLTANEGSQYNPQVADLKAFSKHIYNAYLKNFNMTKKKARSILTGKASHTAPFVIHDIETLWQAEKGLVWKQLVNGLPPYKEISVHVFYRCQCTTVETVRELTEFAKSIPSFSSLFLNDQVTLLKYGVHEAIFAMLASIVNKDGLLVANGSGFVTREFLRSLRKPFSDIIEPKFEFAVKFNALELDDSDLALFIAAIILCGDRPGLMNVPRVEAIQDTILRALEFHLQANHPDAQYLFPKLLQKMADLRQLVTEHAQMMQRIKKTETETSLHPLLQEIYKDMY
Summary of the method: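 Quantitative high-throughput agonist screen in a HEK293H beta-lactamase reporter line under UAS control. Compounds in DMSO, at 37 C. Fluorescence read after 2 h with FRET substrate at room temperature.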

[3] = qHTS assay to identify small molecule antagonists of the peroxisome proliferator-activated receptor delta (PPARd) signaling pathway - cell viability counter screen (AID 743213); further: nearly all actives have a fitted effect of over 50% in size
Summary of the method: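 Cytotoxicity counter screen: CellTiter-Glo luminescence read 30 min after addition, in the same wells as the reporter assay. There, PPARd UAS-bla HEK293H cells (3000/well) were treated 17 h at 37 C with compound and 300 nM L165041.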

[4] = molecular target: Peroxisome proliferator-activated receptor delta (Homo sapiens) (UniProt Q03181); assay: qHTS assay to identify small molecule antagonists of the peroxisome proliferator-activated receptor delta (PPARd) signaling pathway (AID 743215; active means well fitted inhibition curve with a large enough effect in the signal ratio in the repeat runs, not every such curve was filed as active; the % refers to the signal ratio;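 further: cells stimulated with agonist L165041 at 300 nM final during compound exposure; series mostly up to about 62 µM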)
Summary of the method: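 HEK293H UAS-bla, PPARd; agonist L165041 300 nM final with cpd in DMSO; 37 C 17 h; FRET substrate, RT 2 h; fluorescence intensity.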

[5] = qHTS assay to identify small molecule agonists of the farnesoid-X-receptor (FXR) signaling pathway - cell viability counter screen (AID 743218); further: nearly all actives have a fitted effect of over 45% in size
Summary of the method: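 Parallel cytotoxicity test: compound-treated (16 h, 37 C) HEK 293T FXR-bla reporter cells were lysed with CellTiter-Glo and luminescence recorded.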

[6] = qHTS assay to identify small molecule antagonists of the farnesoid-X-receptor (FXR) signaling pathway - cell viability counter screen (AID 743221; active means well fitted cell-killing curve with a large enough effect in the repeat runs, not every such curve was filed as active; further: nearly all actives have a fitted effect of over 50% in size)
Summary of the method: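 Quantitative HTS of the Tox21 10K library run in parallel with the beta-lactamase reporter read. HEK 293T cells carrying a UAS-driven bla reporter got compound and 50 uM CDCA (final) for 16 h; ATP-based luminescence followed.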

[7] = molecular target: Vitamin D3 receptor (Homo sapiens) (UniProt P11473); assay: qHTS assay to identify small molecule agonists of the vitamin D receptor (VDR) signaling pathway (AID 743222; calls by dose curve)
Sequence of Vitamin D3 receptor (Homo sapiens) (P11473 whole entry, looked up): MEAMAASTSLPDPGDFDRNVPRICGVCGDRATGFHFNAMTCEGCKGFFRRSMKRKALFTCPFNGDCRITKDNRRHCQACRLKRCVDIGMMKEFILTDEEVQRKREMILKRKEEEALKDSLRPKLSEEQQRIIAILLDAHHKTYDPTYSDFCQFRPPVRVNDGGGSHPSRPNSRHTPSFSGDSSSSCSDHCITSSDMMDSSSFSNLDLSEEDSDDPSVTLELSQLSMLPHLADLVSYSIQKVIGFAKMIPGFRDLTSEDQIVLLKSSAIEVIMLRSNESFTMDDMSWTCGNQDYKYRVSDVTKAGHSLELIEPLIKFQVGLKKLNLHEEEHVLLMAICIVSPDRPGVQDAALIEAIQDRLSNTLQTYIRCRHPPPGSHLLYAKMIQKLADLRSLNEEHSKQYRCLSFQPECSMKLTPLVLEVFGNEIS
Summary of the method: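 In VDR-bla cells, compound-induced beta-lactamase expression is quantified by FRET substrate fluorescence. Treatment lasts 16 h at 37C; substrate develops 2 h at room temperature.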

[8] = molecular target: Vitamin D3 receptor (Homo sapiens) (UniProt P11473); assay: qHTS assay to identify small molecule antagonists of the vitamin D receptor (VDR) signaling pathway (AID 743223; active means well fitted inhibition curve with a large enough effect in the signal ratio in the repeat runs, not every such curve was filed as active; the % refers to the signal ratio)
Summary of the method: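 Fluorescence from LiveBLAzer B/G FRET substrate, read after 2 h at room temperature, reflects beta-lactamase reporter activity in VDR-bla cells treated 16 h at 37C with compounds and agonist 1alpha,25-dihydroxyvitamin D3 (3 nM final).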

[9] = qHTS assay to identify small molecule agonists of the NFkB signaling pathway (AID 1159509; active means well fitted curve in the direction sought with a large enough effect in the signal ratio in the repeat runs, not every such curve was filed as active; the % refers to the signal ratio; further: series mostly up to about 61 µM)
Summary of the method: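 After overnight attachment, reporter cells received test compounds, DMSO or positive controls and were incubated 5 hr at 37 C. FRET substrate was then added for 1.5 hr at room temperature before dual-emission fluorescence reading.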

[10] = qHTS assay to identify small molecule agonists of the NFkB signaling pathway - cell viability counter screen (AID 1159515; calls by dose curve; further: series mostly up to about 61 µM; nearly all actives have a fitted effect of over 55% in size)
Summary of the method: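 Using the same wells as the NFkB reporter read, ME-180 NFkB-bla cells given compounds for 5 hr were assessed for viability via CellTiter-Glo, with luminescence taken after a 30 min room-temperature incubation.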

[11] = qHTS assay to identify small molecule agonists of the endoplasmic reticulum stress response signaling pathway (AID 1159516; active means well fitted activation curve with a large enough effect in the signal ratio in the repeat runs, not every such curve was filed as active; the % refers to the signal ratio)
Summary of the method: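 An ESRE-bla HeLa cell assay: compounds were pin-transferred from DMSO onto overnight-plated cells and left 5 hr at 37 C. Substrate was then loaded for 2 hr at room temperature before reading fluorescence at 460 nm and 530 nm.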

[12] = qHTS assay to identify small molecule agonists of the endoplasmic reticulum stress response signaling pathway - cell viability counter screen (AID 1159517; calls by dose curve;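 further: HeLa cells carrying an ER stress response element beta-lactamase reporter; series mostly up to about 61 µM; nearly all actives have a fitted effect of over 50% in size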)
Summary of the method: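 Counter-screen wells were identical to the reporter wells. Cells were plated at 1,500 per well and dosed for 5 hr, then read for luminescence 30 min after CellTiter-Glo addition.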

[13] = qHTS assay to identify small molecule antagonists of the retinoid-related orphan receptor gamma (ROR-gamma) signaling pathway - cell viability counter screen (AID 1159520); further: nearly all actives have a fitted effect of over 50% in size
Summary of the method: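 Tet-on ROR gamma CHO cells were given compounds for 2 hr, then doxycycline hyclate at 1 uM final, and incubated 16 hr at 37 C. Viability was measured as ATP content by CellTiter-Glo luminescence.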

[14] = molecular target: Nuclear receptor ROR-gamma (Homo sapiens) (UniProt P51449); assay: qHTS assay to identify small molecule antagonists of the retinoid-related orphan receptor gamma (ROR-gamma) signaling pathway (AID 1159521)
Summary of the method: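 RORγ antagonism is scored from reduced reporter luminescence in Tet-on CHO cells. Induction used 1 uM final doxycycline hyclate for 16 h at 37 C, following a 2 h compound exposure.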

[15] = qHTS assay to identify small molecule agonists of the AP-1 signaling pathway - cell viability counter screen (AID 1159525; calls by dose curve; further: nearly all actives have a fitted effect of over 55% in size)
Summary of the method: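 AP-1-bla ME-180 cells in Opti-MEM with 0.5% dialyzed FBS, compound exposure 5 h at 37 C in 15-point titration. Viability read in the same wells as ATP content by CellTiter-Glo luminescence, normalised to tetra-n-octylammonium bromide and DMSO controls.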

[16] = qHTS assay to identify small molecule agonists of the AP-1 signaling pathway (AID 1159526; calls by dose curve)
[17] = molecular target: Bile acid receptor (Homo sapiens) (UniProt Q96RI1); assay: qHTS assay to identify small molecule antagonists of the farnesoid-X-receptor (FXR) signaling pathway (AID 743217; active means well fitted inhibition curve with a large enough effect in the signal ratio in the repeat runs, not every such curve was filed as active; the % refers to the signal ratio)
Sequence of Bile acid receptor (Homo sapiens) (Q96RI1 whole entry, looked up): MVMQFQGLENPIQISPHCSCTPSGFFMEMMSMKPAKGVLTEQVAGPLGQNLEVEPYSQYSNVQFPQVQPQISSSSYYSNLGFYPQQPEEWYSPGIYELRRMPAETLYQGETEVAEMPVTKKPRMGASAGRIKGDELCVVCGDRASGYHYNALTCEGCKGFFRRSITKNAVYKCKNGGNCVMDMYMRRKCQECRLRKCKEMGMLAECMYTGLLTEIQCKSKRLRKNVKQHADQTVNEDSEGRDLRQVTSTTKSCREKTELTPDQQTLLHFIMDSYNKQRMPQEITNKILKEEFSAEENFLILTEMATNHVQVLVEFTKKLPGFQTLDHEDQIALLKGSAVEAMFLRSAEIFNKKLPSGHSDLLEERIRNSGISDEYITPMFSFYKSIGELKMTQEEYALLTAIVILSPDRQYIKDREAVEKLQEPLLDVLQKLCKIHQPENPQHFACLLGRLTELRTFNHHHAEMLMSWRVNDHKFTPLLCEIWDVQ
Summary of the method: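 GeneBLAzer FXR-UAS-bla HEK 293T, CDCA-stimulated (50 uM final). Compound treatment 16 h, 37 °C. Detection: beta-lactamase cleavage of B/G FRET substrate, fluorescence.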

[18] = molecular target: Bile acid receptor (Homo sapiens) (UniProt Q96RI1); assay: qHTS assay to identify small molecule agonists of the farnesoid-X-receptor (FXR) signaling pathway (AID 743220; active means well fitted activation curve with a large enough effect in the signal ratio in the repeat runs, not every such curve was filed as active; the % refers to the signal ratio)
Summary of the method: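 Beta-lactamase reporter under UAS control in GeneBLAzer FXR HEK 293T cells (5000/well) measured with LiveBLAzer FRET substrate after 2 h at room temperature. Compound exposure lasted 16 h at 37C.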

[19] = qHTS assay to identify small molecule agonists of the vitamin D receptor (VDR) signaling pathway - cell viability counter screen (AID 743224)
Summary of the method: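 Plated VDR-bla cells (4 h, 37C) received compound, incubated 16 h, then LiveBLAzer substrate 2 h RT; CellTiter-Glo added afterwards, luminescence read at 30 min.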

[20] = qHTS assay to identify small molecule antagonists of the vitamin D receptor (VDR) signaling pathway - cell viability counter screen (AID 743225); further: nearly all actives have a fitted effect of over 50% in size
Summary of the method: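 Cells (VDR-UAS-bla HEK 293T) are plated, rested 4 h at 37C, dosed with compound and 3 nM final 1-alpha,25-dihydroxy vitamin D3, and incubated 16 h. Viability is taken from CellTiter-Glo luminescence in the reporter wells.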

Measured: Potency

CCCCCCCCCC(C)=O
not listed: [17] | [18] | [19] | [20]
inactive: all other assays above

O=C(CS(=O)Cc1ccco1)NC/C=C\COc1cc(CN2CCCCC2)ccn1 (configuration not stated)
not listed: [4]
inactive: all other assays above

CNC(=O)[C@H]1O[C@@H](n2cnc3c(NCc4cc(Cl)ccc4OCc4cc(C)no4)ncnc32)[C@H](O)[C@@H]1N
inactive: all assays above

Cc1[nH]cnc1-c1ccc(Cl)cc1
not listed: [7] | [8] | [17] | [18] | [19]
inactive: all other assays above

CCCCCCCCOS(=O)(=O)O
not listed: [7] | [8] | [17]
inactive: all other assays above

O=Cc1ccc(Cl)c(Cl)c1
not listed: [17] | [18] | [20]
inactive: all other assays above

CCN1CCc2nc(N)oc2CC1
not listed: [7] | [8]
inactive: all other assays above

Source: PubChem BioAssay (Tox21)
